The source of these data is PubChem BioAssay AID1508600 (Functional Genomics Laboratory (NCATS/FGL), 2020).

Screen size: about 53,000 sequences; about 3,700 (7%) were called active.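 How the source made its calls: active means gene knockdowns whose robust z-score for IL-1 alpha signal is at least 2 or at most -2, so actives lie on both sides; inactive means the rest.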 The entries come from a sample that favours actives as a whole.

This experiment in a line: Components of the Cytosolic LPS Sensing Pathway: Gene Identification via Genome-wide siRNA Screen.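 Further: robust z of the log signal after scaling to non-targeting control siRNA wells of the plate.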 Particulars: RAW264.7 macrophages, IL-1a HTRF, actives lie on both sides, screened at 100 nM (by protocol), cells primed 5 h with Pam3CSK4 first. The method in brief: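 Supernatant IL-1a by HTRF from RAW264.7 cells primed with Pam3CSK4 (5 hours) and transfected with LipidA (24 hour) after 48h siRNA knockdown at 100 nM; cell viability checked with CellTiter-Glo.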
On the technique in general: Time-resolved FRET reads energy transfer from a long-lived donor to a nearby acceptor.
With GGAGUUCCAGAAGCUUCUATT against Vwa3b, the z-score was -1.72 (inactive). In the case of GGGACAGUUAGUCAGUAAGTT against Pus7l, the z-score is 0.196 (inactive). Turning to CGGCAAGAUGUCUACUAACTT against Wdtc1, the z-score is 0.655 (inactive).

Turning to GCCAACAGAAAUAAGCCUUTT against Sorcs1, the z-score was 0.221 (inactive). On to CCGACAUCCUUGAUACGUUTT against Vps35l, for which the z-score was -2.12 (active). For the sequence GGAAUGCUUAAAGCUUUAATT against Clasp2, the z-score was 0.353 (inactive). Regarding GGGUCCUAAGGGAUUUAUUTT against Klf16, the z-score was -0.49 (inactive). With GGAUCUCGGGAAAAAGUUGTT against Spesp1, the z-score was 0.185 (inactive). Turning to GGGAGAAGGUAAGUGCAUGTT against Golga7b, the z-score is -0.343 (inactive).

In the case of GGAGGCUGCAAUAGAGGAGTT against Defa20, the z-score was 1.23 (inactive). For the sequence GCGUAUAGUUUCGAGAAAUTT against Mettl8, the z-score was 0.46 (inactive).

Regarding GGAAAACUGCUUUGAGCUGTT against Thap7, the z-score was 2.72 (active).

Regarding GGAUAUCACUUGCUAUUCCTT against Abraxas2, the z-score was -0.406 (inactive).

Regarding GGGAAGAAGAGAUUCUGAUTT against Cep250, the z-score is -1.53 (inactive). In the case of GGAUGAAAGCAAAGACAAGTT against Zscan21, the z-score was 2.63 (active). On to GGUCACCACUCCAUAUUCUTT against Vsir, for which the z-score was -0.561 (inactive). The value for GGCAGAAGAGUGGUACUUUTT against Fyn was -1.63 (inactive); that for GGAGACGAGAAACAAACCCTT against Diaph2 was 1.68 (inactive); that for GCUUCUUAUGAAAAGAUGCTT against Epc2 was 0.463 (inactive). Take GCCCAUCAGAUGGCAAGAUTT against Pisd: the z-score was 1.09 (inactive).

With GGCAUUAACCUGAGAUGAUTT against Sprr2i, the z-score was -1.42 (inactive). Take GGAUAGGAAGAAAAUGAAGTT against Slfn2: the z-score was -2.83 (active). Consider GGUGAUUCAGAUAAAAGAGTT against Mbtps1, for which the z-score is 0.265 (inactive). Consider GGUUUGAUUAUACCUAUCATT against Tenm2, for which the z-score was -0.337 (inactive). For CCUGCUCUCCUCAUUAUGUTT against Rnls, the z-score was -0.115 (inactive). The value for GCCCUAUCUACCAUAACACTT against Dok3 was -2.11 (active); that for GGAUCUCCAGAGCAGAAAATT against Nckap5 was -1.64 (inactive).

Turning to GGAUACACACAGAGAAUAUTT against Arhgef10l, the z-score was 0.161 (inactive). For the sequence GGCUUAUGUUUGCUUUGUUTT against Piwil1, the z-score was 0.0916 (inactive). Regarding GCUAUGAAGCAAUUGUGGATT against Fasn, the z-score was -0.527 (inactive). Turning to GGAGAAGAGUCAAGAGCUCTT against Vxn, the z-score is 0.103 (inactive). As for CCAGUGAUUAUCUUUAAUGTT against Slc9c1, the z-score was -0.435 (inactive). For the sequence GGGUUUUGAAAGAGGAAAATT against Osbpl8, the z-score was 1.52 (inactive). The value for GGCUGGUAUCUUUCAGAGUTT against Cox6c was 2.2 (active). As to GGAUGUCUAGUUAUACAUUTT against Mbd3l1, the z-score is 1.21 (inactive). The value for GGUCUCAAUCAGAGUUACATT against Zfp324 was -0.936 (inactive). The value for CCUUUUGAGAGCUCCAGAUTT against Ptrh1 was -0.273 (inactive); that for GACAGGCGGCCUUCCGAGATT against Hyi was -0.479 (inactive); that for GGCGGUACCUCUUCUUCAUTT against Aipl1 was 2.32 (active). As to GCAAUAUUUCAGCACACUGTT against Txndc16, the z-score is -1.08 (inactive). For CCUCACCAAACCUUGUUGATT against Cd300lg, the z-score is -1.57 (inactive).

CCUUGUAGUAAUAGGGAUGTT against Olfr116: the z-score is 0.681 (inactive). As to CCACAGGUUACAACAUAAATT against Pign, the z-score was -1.45 (inactive).

In the case of GGAGUUUAUGAAAUUCAACTT against Fcgrt, the z-score is 1.34 (inactive). With GGGUGAUUUCUAUUCACUATT against Pam, the z-score is -0.633 (inactive).

For CCAUGGAAUUCAAUUCCUUTT against Vmn2r66, the z-score is 0.0798 (inactive). As for GGUAAAAUUGUCCAAGGAATT against Clec2i, the z-score is -0.109 (inactive). On to GCUCAUGUCAGGAGAGAGUTT against Ocel1, for which the z-score is -2.41 (active). Consider GGCUUACGUGGUGUGCACUTT against Galr1, for which the z-score is 0.345 (inactive). On to GGAAGGAAGAAGACAAUAATT against Nudt16l1, for which the z-score was -0.438 (inactive). For the sequence GGCAUGAAUGAGUUUAUCATT against Vps8, the z-score is -1.12 (inactive).

Take GCUGAGUUGACUCCUACUGTT against Mcpt1: the z-score is -2.23 (active). As to GGAAACCUGAUGAUCUUUUTT against Olfr421-ps1, the z-score is -1.27 (inactive).

Regarding GCUCCAAAAGUCAAGACCGTT against Safb2, the z-score was -0.482 (inactive). For GGACAGUUUGAUGAUGCCGTT against Coprs, the z-score is -2.87 (active).

For CCUUUGGAAUUUCUAAUACTT against Stil, the z-score was -0.286 (inactive). On to GGCAUCUCUCCAAUAACCUTT against Fbxw2, for which the z-score was -1.2 (inactive). Turning to CCAUAGUGUAUCUGACUGGTT against Iqsec1, the z-score was -0.135 (inactive). Regarding CCAAAUCGCUUCACAUAAUTT against Atp6v1g2, the z-score is -1.1 (inactive). Take GGAUGUUGAUUUUCAUGGUTT against Grpel2: the z-score is 1.13 (inactive).

In the case of CGAUUUUCACCAAUUGUGGTT against Diaph2, the z-score is -2.03 (active).

With GGAAAUGCUACUGCUUGGATT against 1700030K09Rik, the z-score was 1.2 (inactive). Then GGCCUUGUUUUUAAGUAAATT against Atp12a, with -0.178 (inactive); and GGCAACAUUAGAAGACAGUTT against Tfb1m, with -0.591 (inactive). Turning to GGUUAUACGCUUAGAUUUATT against Irx5, the z-score is 1.77 (inactive). Then GGUCAGUUGAGAUGUUUUUTT against Pag1, with 0.346 (inactive); and GUGGAAGACUUCACCGGACTT against Arxes1, with 2.01 (active); and GGAUUUUCAUCGUGCUUUGTT against Necab3, with 1.23 (inactive). Regarding GGCUCAGACCUGGAUACAUTT against Oas1e, the z-score was -2.31 (active).

GGCCUAUUUUUUCAUAGUUTT against Ptprs: the z-score is 0.0729 (inactive). For GCCACAGAAAGUGAUUGAGTT against Rbp7, the z-score was -0.418 (inactive). Then GCAGUAAAUGUCCCAUCCGTT against Caskin1, with -1.28 (inactive); and UCAGCGAGCUUUAACCUUUTT against Olfr1028, with 0.26 (inactive); and GGUUCGUCGCCUUUUAGGGTT against Alx4, with 3.74 (active). The value for GGUUAUGAGGCUUAAUAAATT against Atxn7l1 was 0.965 (inactive); that for GGUUCAGACAAGCAUCUAGTT against Sbp was -1.04 (inactive); that for GGUCGACUUAAGAUAAUAATT against Itgb6 was -0.294 (inactive). With GGAGGAACUCCUAAAGAAGTT against Galntl5, the z-score is -0.511 (inactive). Regarding GGGAUCGUCCAGAUCUAAUTT against Apobec3, the z-score is -0.982 (inactive). In the case of GGUGACUUGUAAAGAUUUUTT against Dstn, the z-score is 0.234 (inactive). “GGAGAGCAGUGAUAACCAGTT against Cracd”: the z-score was 2.06 (active).

In the case of CCGAAUUGAAAUCACAAGCTT against Nup43, the z-score is -1.31 (inactive). Take GGAGCUGCUUGCUCAAAGATT against Tmem65: the z-score is 0.61 (inactive).

On to GGAUGCGCUGAUAUCAGUATT against Olfr370, for which the z-score is 1.3 (inactive). With GCUGACUAAGGCUUGUAAUTT against Hrnr, the z-score was -0.194 (inactive).

Consider GGAAAAUCGGUUAUCAUAATT against Pde7a, for which the z-score was -0.684 (inactive). As to GCCAGAACCGCAUAUUCUUTT against Cks2, the z-score was -0.481 (inactive). For GGUCCUAGGUACAAUCACUTT against Slfn10-ps, the z-score was -2.58 (active). Then GGAAAGGAGUCUGCCAGCUTT against Tef, with -1.29 (inactive). “GGUUUCUGGAAGAAACUGGTT against Polr1a”: the z-score is -0.927 (inactive).

Regarding GGUCAAUUAUGAAGCACCUTT against Pabpc4, the z-score is 0.158 (inactive). Take GCGAUCAAAAUUGUGUCACTT against Minar2: the z-score was -0.776 (inactive). For GGACUCCUCCCAAGACGAATT against Avil, the z-score is -0.118 (inactive). As for GGAUGUUACGAAGAAGAUUTT against Ash1l, the z-score is -0.664 (inactive). For GGGCGUGAAUUCAGAGAUUTT against Pcdhgb5, the z-score is -0.00376 (inactive). On to GCCCUACCAAAGACACUAGTT against Lrch4, for which the z-score is -2.31 (active).

Take GUCCUGAAGAAGCUCAAGATT against Cartpt: the z-score was -0.513 (inactive). As for GGCAAGAGAAUUCAGAUCUTT against Slc5a1, the z-score was 2.91 (active). Turning to GGUUUUGUCACCAUAGCCATT against 3110040N11Rik, the z-score was -0.762 (inactive). In the case of CCCAGAGCAUGCCAUCAACTT against Orm3, the z-score is -0.38 (inactive).

For GCUUCACCUGACAAUGACUTT against Tsc22d3, the z-score is 1.2 (inactive). As for GCUUUAUUAACCCAUCAAATT against Wdr78, the z-score was -0.136 (inactive).

Take GGCUGAUUAGAAUACCUCCTT against Adra2b: the z-score is 0.352 (inactive). With GCAUGUUCGUGGAAGUACUTT against Got1l1, the z-score is 0.0202 (inactive). As to GGUCGGCCAAUUACAAUGUTT against Eml4, the z-score was 2.16 (active). For CGAGAGUGGGUGGGUUGAATT against Zfp950, the z-score is 0.628 (inactive). As to GGUAUUAUGACCAGAUUAUTT against Plxnb3, the z-score was 0.736 (inactive). With CCGGAAAUUUCUGAUGGAGTT against Eif4ebp1, the z-score is 2.19 (active).
